Bioassay records as filed in PubChem BioAssay.
TGFb inhibitor = qHTS for Inhibitors of TGF-b | HepG2 CAGA-GFP TGF-b/SMAD3 reporter, GFP fluorescence, 18 h; TGF-beta stimulated, 500 pg/mL final | Potency, µM (top dose mostly 46.1 µM), hits mostly inhibitors | 1.2% of 410,000 active | AID 588855, 2011; note: nearly all actives have a fitted effect of over 65% in size
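Read-out: total well GFP (ex488/em500-530) summed from mean per-cell fluorescence. Cells: HEPG2 CAGA-GFP, 1% FBS DMEM, 18 h at 37 degrees C with 500 pg/mL final TGF-beta. Unstimulated wells served as the full-inhibition control; stimulated DMSO wells = 0%.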
TDP1 cell CPT = qHTS for Inhibitors of human tyrosyl-DNA phosphodiesterase 1 (TDP1): qHTS in cells in presence of CPT; chicken DT40 Tdp1-/-;hTDP1 cells + 20 nM CPT, ATP luminescence, 48 h; Potency, µM (highest dose often 46.2 µM), most hits filed as inhibitors; 12% of 420,000 active; note: nearly all actives have a fitted effect of over 55% in size
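Chicken DT40 Tdp1-/- cells stably complemented with human TDP1 were seeded at 400 cells/well in medium containing 20 nM camptothecin, exposed to pin-transferred compounds, and grown at 37 °C for at least 48 hr. Viability was read as ATP luminescence.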
DT40 TDP1 no CPT = qHTS for Inhibitors of human tyrosyl-DNA phosphodiesterase 1 (TDP1): qHTS in cells in absence of CPT; DT40 Tdp1-/- hTDP1 cells, no CPT, ATP luminescence, 48 h; Potency, µM (highest dose often 46.2 µM), actives largely listed as inhibitors; 15% of 420,000 active; note: nearly all actives have a fitted effect of over 55% in size
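No-CPT arm: Tdp1-/-;hTDP1 DT40 cells (400/well) plus compounds, incubated ≥48 hr at 37 °C. Readout CellTiter-Glo luminescence.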
HepG2 tox = qHTS for Inhibitors of TGF-b: Cytotox Counterscreen. HepG2 CAGA-GFP viability, ATP luminescence, 18 h. Potency, µM (titrated, usually from 46.1 µM), most hits filed as cytotoxic. 0.76% of 410,000 active
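CellTiter-Glo luminescence gave cytotoxicity after 18 hours at 37 degrees C. The cells were HepG2 CAGA-GFP in 1% FBS DMEM, stimulated with 500 pg/mL TGF-beta after compound addition. %Activity was normalised to no-cell wells (complete cell-killing) and DMSO (no toxicity), and curves were fitted and classified.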
IL1B secr inh = qHTS for Inhibitors of Inflammasome Signaling: IL-1-beta AlphaLISA Primary Screen; THP-1 LPS/ATP IL-1B secretion, AlphaLISA, 16 h; stronger effect = lower value; 4.7% of 360,000 active; activity change, % at 57.5 µM; AID 743279, 2014; in the data active = activity change below about -50%; inconclusive = mostly about -30% to -49%
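THP-1 cells pretreated 1 hr with compounds (up to 57.5 uM final), then stimulated with LPS (250 ng/mL final) plus ATP (1.25 mM final); secreted IL-1B measured by AlphaLISA after 16 hr, decreased signal indicating inhibition.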
TDP1 inh = qHTS Assay for Inhibitors of Tyrosyl-DNA Phosphodiesterase (TDP1); AID 485290, 2010; Tyrosyl-DNA phosphodiesterase 1 (Homo sapiens), Q9NUW8; Potency, µM (top dose mostly 130 µM), most hits filed as inhibitors; recombinant TDP1, AlphaScreen DNA substrate cleavage; 0.28% of 350,000 active; note: nearly all actives have a fitted effect of over 40% in size
Target sequence (Q9NUW8 whole entry, looked up): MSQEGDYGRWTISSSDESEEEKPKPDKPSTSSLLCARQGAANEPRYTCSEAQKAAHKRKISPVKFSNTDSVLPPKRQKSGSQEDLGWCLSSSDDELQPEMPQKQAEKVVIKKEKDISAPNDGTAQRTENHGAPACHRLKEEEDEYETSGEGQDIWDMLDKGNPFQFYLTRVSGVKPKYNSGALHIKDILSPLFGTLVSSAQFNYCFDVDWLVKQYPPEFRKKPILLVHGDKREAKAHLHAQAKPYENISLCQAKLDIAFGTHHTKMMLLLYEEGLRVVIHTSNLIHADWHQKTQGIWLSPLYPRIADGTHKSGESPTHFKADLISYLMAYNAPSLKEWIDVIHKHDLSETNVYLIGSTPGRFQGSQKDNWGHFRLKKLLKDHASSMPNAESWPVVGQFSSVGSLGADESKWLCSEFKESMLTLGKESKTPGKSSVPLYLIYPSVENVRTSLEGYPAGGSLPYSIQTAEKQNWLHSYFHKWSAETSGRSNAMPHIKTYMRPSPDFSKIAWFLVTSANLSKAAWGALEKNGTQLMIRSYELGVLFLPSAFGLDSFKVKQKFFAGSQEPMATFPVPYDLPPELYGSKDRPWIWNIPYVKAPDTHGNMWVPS
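E. coli-derived human Tdp1, 1 nM final. Cpd preinc 15 min RT; substrate 15 nM final, 5 min RT; AS bead mix 10 ug/ml final, 10 min RT. Signal loss = tyrosine-FITC cleavage. No-enzyme wells = max signal.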
A number is an active result; n = inactive; u = inconclusive; x = no result given; [ ] = dose if it differs, or a comment. Most compounds without a hit are left out; they make up all but 18% or so of the library. Unless noted, calls come from the whole dose curve; as a rule, active = well fitted curve in the direction sought with a large enough effect; inconclusive = small, poorly fitted or top-dose-only effect, or another doubt; inactive = no such curve, though single readings can be large; an effect the other way counts as inactive or inconclusive.

SMILES	TGFb inhibitor	TDP1 cell CPT	DT40 TDP1 no CPT	HepG2 tox	IL1B secr inh	TDP1 inh
Oc1ccc(Br)cc1C1C=C(c2ccc3c(c2)OCO3)NC(c2ccc(Br)cc2)N1 (configuration not stated)	u	10µM	7.9µM	n	x	n
CCOc1ccccc1NC(=O)C(C)Sc1cc(-c2ccccc2)nc(C)n1 (configuration not stated)	u	15µM	16µM	n	x	n
O=C(N/N=C/c1cccc2cccnc12)c1ccccc1O	u	5.2µM	4.1µM	n	n	x
CC(=O)Oc1ccc(C(c2ccc(OC(C)=O)cc2)c2ccccn2)cc1	n	u	15µM	n	-77	n
Cc1ccc(C)c(NC(=O)c2nc(-c3ccccc3)n(-c3ccccc3)n2)c1	u	u	u	n	u	n
O=C(/C=C/c1ccc(F)cc1)Nc1cccc(S(=O)(=O)N2CCOCC2)c1	u	u	u	n	-58	n
COc1cc(NS(=O)(=O)c2ccc(NC(=O)c3ccc(Cl)cc3Cl)cc2)nc(OC)n1	n	u	n	n	x	n[12.3 µM]
Cc1ccccc1C(OCC(O)CN1CCC(C(N)=O)CC1)c1ccccc1 (configuration not stated)	n	n	n	n	n	n
CC(=O)N1c2ccc(S(=O)(=O)NCC3CCC(C(=O)Nc4ccc(C)c(C)c4)CC3)cc2CC1C (configuration not stated)	n	16µM	23µM	n	x	n
COc1ccc(-c2c3c(=O)n(C)c(=O)n(C)c3cn2Cc2cccnc2)cc1	n	n	n	n	n	n
O=C(/C=C/c1cccc([N+](=O)[O-])c1)c1ccco1	n	4.6µM	3.7µM	n	n	x
CC[C@H](C)[C@H](NC(=O)[C@H](Cc1ccc(O)cc1)NC(=O)[C@H](Cc1cnc[nH]1)NC(=O)[C@H](CCCNC(=N)N)NC(=O)[C@H](CC(C)C)NC(=O)[C@H](C)NC(=O)[C@H](CO)NC(=O)[C@H](Cc1ccc(O)cc1)NC(=O)[C@H](Cc1ccc(O)cc1)NC(=O)[C@H](CCCNC(=N)N)NC(=O)[C@H](C)NC(=O)[C@H](CC(C)C)NC(=O)[C@H](CC(=O)O)NC(=O)[C@H](CCC(=O)O)NC(=O)[C@H](C)NC(=O)[C@@H]1CCCN1C(=O)[C@H](C)NC(=O)[C@H](CC(=O)O)NC(=O)[C@H](CCC(=O)O)NC(=O)CNC(=O)[C@@H]1CCCN1C(=O)[C@H](CC(N)=O)NC(=O)[C@H](CC(=O)O)NC(=O)[C@@H]1CCCN1C(=O)[C@H](CCCCN)NC(=O)[C@H](CO)NC(=O)[C@@H]1CCCN1C(=O)[C@@H](N)Cc1ccc(O)cc1)C(=O)N[C@@H](CC(N)=O)C(=O)N[C@@H](CC(C)C)C(=O)N[C@@H](CC(C)C)C(=O)N[C@H](C(=O)N[C@@H](CCCNC(=N)N)C(=O)N1CCC[C@H]1C(=O)N[C@@H](CCCNC(=N)N)C(=O)N[C@@H](Cc1ccc(O)cc1)C(N)=O)[C@@H](C)O	x	x	x	x	x	n
O=C(c1ccc(CSc2nc3ccncc3n2Cc2cccc(F)c2)cc1)N1CCCCC1	u	u	21µM	n	x	n
CCOc1ccc(NC(=O)CSc2nc3ccsc3c(=O)n2CCCCCC(=O)O)cc1	n	u	u	n	n	n
COC(=O)C(c1ccccc1)N(Cc1cccc(CN(C(C(=O)OC)c2ccccc2)S(C)(=O)=O)c1)S(C)(=O)=O (configuration not stated)	n	u	16.4µM	n	n	x
Cc1ccc(C(=O)NCC(c2cccs2)S(=O)(=O)c2ccccc2)cc1C (configuration not stated)	n	15µM	4.1µM	n	x	n
COc1ccc(OC)c(C(=O)Cn2c3[n+](c4ccc(C(F)(F)F)cc42)CCCCC3)c1	n	5.2µM	5.8µM	n	n	n
COc1ccc(S(=O)(=O)Nc2ccccc2OC)cc1NC(=O)Cc1cccs1	n	u	21µM	n	n	n
CCN1CCN(C(=O)CCn2c(=O)c3cccn3c3cccnc32)CC1	n	n	n	n	n	n
Cc1c(C(=O)N2CCN(S(=O)(=O)c3cc(F)ccc3F)CC2)oc2ccccc12	n	n	n	n	n	n
Cc1ccc2nc(-c3ccc(NC(=O)CN(c4ccccc4C)S(C)(=O)=O)cc3)sc2c1	n	21µM	15µM	n	n	n
COc1ccccc1C(CC(=O)Nc1ccc(C)c(C)c1)c1ccc(OC(C)C)cc1 (configuration not stated)	u	u	21µM	n	n	n
Cc1oc(-c2ccccc2Cl)nc1Cn1c(SCc2cccc(F)c2)nc2cccnc21	u	23.1µM	25.9µM	n	x	n
CCOc1ccccc1N1CCN(C(=O)CNC(=O)c2sc3ccccc3c2Cl)CC1	n	u	23µM	n	n	n
N#Cc1ccccc1S(=O)(=O)N1CCN(C(=O)C2CCC2)CC1	n	n	n	n	n	x
SMILES	TGFb inhibitor	TDP1 cell CPT	DT40 TDP1 no CPT	HepG2 tox	IL1B secr inh	TDP1 inh
CCOc1ccc2nc(NC3=NC(C)(C)C=C(C)N3)nc(C)c2c1	u	u	u	n	n	n
COc1ccc(OCCOCCN2CCN(C)CC2)cc1	n	n	n	n	n	n
CCOc1ccc(-c2[nH]ncc2-c2ccccc2)c(O)c1	u	n	u	n	n	n
COC(=O)CC1c2ccccc2S(=O)(=O)N1Cc1ccccc1 (configuration not stated)	n	n	n	n	n	n
CCOC(=O)N1CCc2c(sc(NC(=O)Cc3ccccc3)c2C(=O)c2ccc(OC)cc2)C1	n	u	25.9µM	n	n	n
COc1ccc(F)cc1S(=O)(=O)NCCc1csc2nc(-c3cccc(C)c3)nn12	u	u	u	n	x	n
Cc1coc2c(C)c3oc(=O)c(CC(=O)NCCc4ccc(Cl)cc4)c(C)c3cc12	n	u	u	n	x	n
Cc1ccc(Cn2c(C(C)Nc3nc(C)cs3)nc3cc(Cl)c(Cl)cc32)cc1 (configuration not stated)	n	u	u	n	n	x
Cc1ccc(NC(=O)C(=O)NCCc2sc(-c3ccc(Cl)cc3)nc2C)cc1C	n	n	n	n	x	n
Cc1ccc(-c2nc3cccnc3o2)cc1NC(=O)COc1ccc(C(C)(C)C)cc1	u	14.6µM	9.2µM	n	n	n
Cc1ccc(C(=O)NCCc2ccc(S(=O)(=O)N3CCCC3)cc2)cc1	n	n	n	n	n	n
Cc1ccc(NC(=O)CSc2nc3nn(-c4ccccc4)c(=O)c-3c3n2CCCCC3)cc1F	n	u	u	n	n	n
O=C1c2cccnc2C(=O)N1Cc1ccccc1	n	n	n	n	n	n
O=S(=O)(Nc1cccc(S(=O)(=O)N2CCCC2)c1)c1ccc(Cl)s1	n	n	n	n	n	n
CCO/N=C1\C(=O)N(c2ccccc2)c2ccccc21	n	n	n	n	-51	n
